Only some compounds are listed: those with a hit (about 3.3% of all), similar ones and a draw of the others.
PHOSPHO1 block – PubChem AID 1565; Phosphoethanolamine/phosphocholine phosphatase (Homo sapiens), Q8TCT1; recombinant PHOSPHO1, absorbance phosphatase assay; inhibition, % at 13.3 µM; hit rate 1.1% among 290,000; in the data active means inhibition above about 60%
Cl transport mod – KCC2 cotransporter modulators, thallium flux, primary screen, cell-based, HEK293 KCC2, FluoZin-2 fluorescence, MLSMR; Solute carrier family 12 member 5 (Homo sapiens), Q9H2X9; KCC2 cells, thallium flux FluoZin-2 fluorescence; B-score of Tl+ flux slope (higher = more flux/activation; lower = inhibition) at 10 µM; hit rate 2.2% among 190,000; AID 1456, 2008;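 active means thallium flux slope and its plate-corrected score both differing from the plate sample mean at a set confidence after two filtering rounds, in either direction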;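 further: slope of fluorescence scaled to starting intensity during 10 to 20 s after thallium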
Calb FLC – C. albicans growth inhibition with fluconazole, primary screen, CaCi-2 strain, Alamar Blue fluorescence; C. albicans CaCi-2 (fluconazole-resistant clinical isolate) + fluconazole, 48 h; growth inhibition, % (no concentration beside the values); hit rate 0.57% among 300,000; AID 1979, 2009;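 active means growth inhibition above about 58% in most replicates, limit read from the data, passing the limit was not always enough; inconclusive means exactly half the replicates above a set limit; inactive means most replicates below a set limit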;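 further: all wells also contain fluconazole at 8 µg/ml as a sub-toxic cotreatment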
Cardio protect – cardioprotection against H2O2-induced cell death, primary screen, uHTS, H9c2 cells, ATPLite luminescence; H9c2 cardiomyocytes, H2O2 injury protection, 2 h; protection from H2O2 cell death, % at 20 µM; hit rate 0.63% among 360,000; AID 588492, 2011;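 active means compounds giving at least 50% protection of heart cells from peroxide-induced death in the single-dose screen, raw or plate-pattern-corrected value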
Efflux pump inh – inhibitors of Candida efflux pumps in yeast, primary screen, S. cerevisiae, Nile Red, multiplex; inhibition, % at 10 µM; AID 485275, 2010; S. cerevisiae Candida pump triplex; hit rate 0.44% among 330,000;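 active means plate passing quality check with inhibition over a set limit, or well fluorescence over plate mean plus 4 SD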;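 further: Nile Red retained in pooled yeast measured as flow cytometry median fluorescence; higher means more Nile Red kept so more efflux inhibition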
A number is an active result; – = inactive; ? = inconclusive; · = no result given.

SMILES	PHOSPHO1 block	Cl transport mod	Calb FLC	Cardio protect	Efflux pump inh
Cn1c(=O)c2c(nc(SCCN3CCOCC3)n2Cc2ccc(Cl)cc2)n(C)c1=O	·	·	·	64	·
CCN(CC)CC#CCC(O)(c1ccccc1)C1CCCCC1 (configuration not stated)	–	–	–	–	–
CCOc1cc(N2CCOCC2)c(OCC)cc1NC(=O)[C@H](C)N1C(=O)C2CC=CCC2C1=O (some centres not stated)	62.9	–	–	–	–
COCCn1c(=NC(=O)CSCC(=O)N2CCOCC2)sc2ccccc21	–	·	–	–	–
CC(C)(C)c1ccc(C(=O)OC/C(O)=C(\C#N)c2nc3ccccc3s2)cc1	–	–	–	–	–
O=C(CCc1nnc(CCCCc2ccccc2)o1)NCCN1CCCCC1=O	60	–	–	–	–
COc1ccc(C(=O)NNC(=S)NC(=O)c2ccc(Cl)cc2)cc1	·	·	88	·	–
COc1ccccc1NC(c1cccnc1)c1ccc2cccnc2c1O (configuration not stated)	63	–	82	–	–
CC(=O)Nc1ncnc2c1c(-c1ccc(Cl)cc1)nn2C(C)(C)C	–	–	102	–	–
CCCn1nnc(NC(=O)c2ccc(Br)cc2)n1	–	–	–	–	–
Cc1ccnc(NC(c2cccnc2)c2ccc3cccnc3c2O)c1 (configuration not stated)	–	–	90	–	–
O=C1CSC(=S)N1/N=C/c1cc(Br)c(O)c(Br)c1	–	·	–	–	7.5
Cc1cccc(C)c1NC(=O)CNC(=O)c1ccc(N2CCCC2=O)cc1	·	·	·	–	–
C=CCOC(=O)C1=C(C)NC(=O)NC1c1ccc(OC(=O)c2ccco2)c(OC)c1 (configuration not stated)	–	-3.3	–	–	–
Cc1nnc(SCC(=O)c2c[nH]c3ccccc23)n1C1CC1	·	·	·	–	–
O=C(c1ccccc1)N(C(=O)c1ccccc1)N1CCCC1	·	·	·	–	·
COc1ccc(OC)c(Nc2nc(N)nc(-c3cc4ccccc4o3)n2)c1	–	–	–	56	–
CCNC(=O)Nc1nc2ccccc2s1	–	–	?	–	–
COc1cc(/C=N/NC(=O)c2[nH]nc3c2CCc2ccccc2-3)ccc1O	–	–	–	54	–
Cc1cc(Cl)n2c(nc3ccccc32)c1C#N	–	–	94	–	·
COc1ccc(C(=O)NC(=S)NNC(=O)Cc2cccs2)cc1	100	–	–	–	–
CCCCC(=O)NC(c1ccc(Cl)cc1Cl)c1ccc2cccnc2c1O (configuration not stated)	–	·	96	–	–
c1coc(Cn2c(SCc3nc4ccccc4[nH]3)nnc2-c2cccs2)c1	92	·	–	–	–
O=C1/C(=C/c2cccnc2)CCc2c1[nH]c1ccccc21	–	·	76	–	–
OCc1ccnc2c(O)cccc12	–	–	107	–	–
SMILES	PHOSPHO1 block	Cl transport mod	Calb FLC	Cardio protect	Efflux pump inh
O=C(Oc1c(CN2CCOCC2)cc(Cl)c2cccnc12)c1ccccc1F	–	–	102	–	–
COc1ccc(N(C)S(=O)(=O)c2ccc3c(c2)NC(=O)CC(=O)N3)c(OC)c1	70.1	·	–	–	–
c1ccc2c3c([nH]c2c1)C1(CCCCC1)NCC3	–	–	–	–	–
CCOc1cc2[nH]c(=S)n(C(C)C)c(=O)c2cc1OCC	71.3	9.73	–	–	–
Cc1cc(C)nc(NS(=O)(=O)c2ccc(NC(=O)CSc3ncn[nH]3)cc2)n1	61.8	–	–	–	–
Cc1cc(C)nc(SCC(=O)Nc2ccc(S(=O)(=O)Nc3ncccn3)cc2)n1	–	–	–	–	–
Cc1ccc(NC(=O)CN2C(=O)S/C(=C\c3cc(Cl)c(OCC(=O)O)c(Cl)c3)C2=O)cc1	–	·	–	–	–
Cn1nnnc1SCC(=O)Nc1nc(-c2ccc(F)c(F)c2)cs1	–	·	–	–	–
Cc1c(C(=O)NCc2ccccc2C(F)(F)F)sc(=O)n1Cc1ccc2ccccc2c1	·	·	·	–	·
O=C(Nc1ccc(S(=O)(=O)Nc2ncccn2)cc1)C(F)(F)F	–	·	–	–	–
COc1ccc(N(C(=O)c2cccc([N+](=O)[O-])c2)S(=O)(=O)c2cccs2)cc1	–	–	–	51	–

Assay outcomes: PubChem, several laboratories
